# Assay results reported in the supplement of paper PMC6555819.
# Test system: VDR homodimer (NR concentration 270 nM)
# Assay: PBM binding z-score (relative to random genomic background probes); higher = stronger binding; sequences stand for … in GC…GCGATTGACAGCGTAGAATGAAGG
# Method in brief: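 Random background probes are the reference for binding z-scores. These scores derive from regression-normalized fluorescence on custom Agilent 4×180K protein-binding microarrays incubated 1 h with ligand-free nuclear receptor dimers. Binding was detected with antibodies against each partner (one per run).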
row,Sequence,PBM binding z-score
1,GCAGACACGTGAAACGCAGGTAACTCAGGGTGGC,-0.988
2,TCATATAGGTAAATGCTAGGTGATAGTCCGATCT,0.168
3,AGAACAAGGGCACGCTGAGTTGATAGCAGAGTAG,1.07
4,CCTTACGGGTCACTTCAGGTTATAGCATCGGAGT,1.71
5,ATCGAAAGGTCGAAGGTGAATATACCCACCCGAA,0.834
6,CCTATTAGTTGACCATAAGGGCAGCCGAAGCTCG,0.242
7,GCTAGCAGGCCTTTTGGGTCACTCAATGACGGGC,-0.536
8,CATAGCAGGCCAATCTGGGTCACTCAAGGCTTGA,-0.0851
9,CCAGACAGGTGAAAGGTGACTCAGTCTGGTACGC,0.14
10,TATCGGAGGACACGAAGGTCAGAGCTTTCCAGAG,1.46
11,AGAATGAGGTTATTAAGATCAGTGAATTGCGGTC,1.09
12,TCTCGGAGGACACGAGAGGTCAGAGCTCGACATC,1.81
13,ATTCAAAGTTCAGGACGAGGTAACGTAAAGCACG,2.3
14,CCAGACAGGTGAGAGGGTAACTCAGCCTCGATTA,0.287
15,TCGAGTAGGTTAGTCGGCGCATTCAGCCAACATA,-0.26
16,CAAATTAGGTCAAGAGGTCAAAGTCCGCTTCCCG,5.32
17,GCTAGCAGGCCATATGGGTCACTCAATGACGGGC,-0.276
18,TCCTGTAGATCAGCAGGTTAAGAAAGCTGGCCAA,-0.526
19,ATCGAAAGGTCGAGGTGAATATAGAGAAAGGGAA,0.0536
20,ACAGACAGGTGATTAAGGTAACTCAGGCTATCAT,0.0908

row,Sequence,PBM binding z-score
1,AGTCGAAGTTCACTAGGTAACGTAAGATTCAGCT,2.7
2,CGAACTAGGTCAAGGACAGTCAATCTCCGCACGC,0.563
3,TCGAGGAGGTTACCAATGGGGCATTCAGCTTTCT,0.112
4,TCATATAGGTAAATGCTATGTGAAAGTCCGATCT,0.435
5,ACTAGCAGGCCAAGGTTGGGTCACTCAAACAAAG,0.0121
6,GCTGCTAGGTCAGGTAGGTCAGCTAACGGGTACG,0.966
7,TCTTGTAGATCACGCAGGTTAAGAAAGCCTGAGT,-0.258
8,CCGACTGGGGCAAGGTTAGCATAACGCACAGCCA,-0.191
9,TAGCCTAGGTCATTGGTCCAGTATAGTACGCATC,1.51
10,CAAACTAGGTCAAAGGTCAAAGTGGAGCCAACCA,3.27
11,CGAACCAGGGCATGAGTTGATAGCAAATGCCGAT,0.429
12,CGAACTAGGTCATTGTCAGGACAGTGAATAGTAA,1.82
13,ATACCAAGGTGATCGTGACGTCGTTGATACTAAC,-0.00274
14,TCTTGTAGATCAAGCAGGTTAACAAAGCCTGAGT,0.178
15,CCTACTGGGCCACGAAAGGTCAATGATTCAGTGA,0.883
16,ATCTCTAGGTAAAGATAGTTCGGTGAATGCAAAT,0.151
17,TCTATTAGTTGAAGGACAACCGACGAGTCCGTTT,1.62
18,TCTAGTAGATCAAGCAGGTTAAGAAAGCCTGAGT,-0.397
19,ATACCATGGTGATCGTGAGGTCGTTGATACTAAC,2.87
20,CCTACTGGGCGATCAGGTCATTGATATCAACGTT,1.53
